According to PubChem BioAssay (EPA / NIEHS):
Active and inactive are the calls of the source. Rule for the calls: active = hit-call score of the fitted dose curve at least 0.9, where 1 is the maximum; inactive = score below 0.9.

Columns and labels:
[1] = read-out: TIMP metallopeptidase inhibitor 1 (TIMP1), TIMP1 (gene 7076); assay: BSK_hDFCGF_TIMP1: BioMAP Diversity Plus: hDFCGF Assay for TIMP metallopeptidase inhibitor 1 (TIMP1) Biomarker Activity (AID 2283062); conditions: primary human foreskin fibroblasts; actives raise or lower the signal
Procedure, shortened: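 Human foreskin fibroblast primary cultures dosed for 24 h; secreted/surface TIMP-1 quantified by ELISA. Bidirectional curve fitting against DMSO baseline; cytotoxicity tracked in parallel cultures by SRB total-protein staining.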

[2] = read-out: Monokine induced gamma interferon (MIG), CXCL9 (gene 4283); assay: BSK_hDFCGF_MIG: BioMAP Diversity Plus: hDFCGF Assay for Monokine induced gamma interferon (MIG) Biomarker Activity (AID 2283063); conditions: primary human foreskin fibroblasts; actives raise or lower the signal
Procedure, shortened: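 MIG/CXCL9 measured by ELISA 24 h after dosing primary human skin fibroblasts. Activity fitted in both directions against DMSO controls. Cytotoxicity was checked in parallel cultures by SRB staining read at 560 nm.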

[3] = read-out: Matrix Metallopeptidase 1 (MMP1), MMP1 (gene 4312); assay: BSK_hDFCGF_MMP1: BioMAP Diversity Plus: hDFCGF Assay for Matrix Metallopeptidase 1 (MMP1) Biomarker Activity (AID 2283064); conditions: primary human foreskin fibroblasts; actives raise or lower the signal
Procedure, shortened: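 ELISA read-out of MMP1 from human foreskin fibroblasts (primary skin cells), 24 h post-dose. Gain or loss of signal was fitted bidirectionally versus DMSO negative control; cytotoxicity was checked by SRB in parallel cultures.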

[4] = read-out: Vascular cell adhesion molecule 1 (VCAM1), VCAM1 (gene 7412); assay: BSK_hDFCGF_VCAM1: BioMAP Diversity Plus: hDFCGF Assay for Vascular cell adhesion molecule 1 (VCAM1) Biomarker Activity (AID 2283065); conditions: primary human foreskin fibroblasts; actives raise or lower the signal
Procedure, shortened: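 Human foreskin fibroblast primary cells dosed with chemical, VCAM-1 measured by ELISA at 24 h. Bidirectional curve fitting relative to DMSO as negative control/baseline.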

[5] = read-out: Plasminogen activator inhibitor-1 (PAI1), SERPINE1 (gene 5054); assay: BSK_hDFCGF_PAI1: BioMAP Diversity Plus: hDFCGF Assay for Plasminogen activator inhibitor-1 (PAI1) Biomarker Activity (AID 2283066); conditions: primary human foreskin fibroblasts; actives raise or lower the signal
Procedure, shortened: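 PAI-1 levels in human dermal foreskin fibroblasts were quantified by ELISA 24 h after dosing, with gain or loss analysed against DMSO. Overt cytotoxicity was checked by sulforhodamine B total-protein staining in parallel cultures.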

[6] = read-out: Intercellular Adhesion Molecule 1 (ICAM1), ICAM1 (gene 3383); assay: BSK_KF3CT_ICAM1: BioMAP Diversity Plus: KF3CT Assay for Intercellular Adhesion Molecule 1 (ICAM1) Biomarker Activity (AID 2283067); conditions: primary human keratinocytes with fibroblasts; actives raise or lower the signal
Procedure, shortened: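 Human keratinocyte–foreskin fibroblast co-culture was treated for 24 h. Cell-surface ICAM-1 was quantified by ELISA, fitted bidirectionally relative to DMSO. Cytotoxicity was checked in parallel cultures by SRB total-protein staining.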

[7] = read-out: Interferon-gamma inducible Protein 10 (IP10), CXCL10 (gene 3627); assay: BSK_KF3CT_IP10: BioMAP Diversity Plus: KF3CT Assay for Interferon-gamma inducible Protein 10 (IP10) Biomarker Activity (AID 2283068); conditions: primary human keratinocytes with fibroblasts; actives raise or lower the signal
Procedure, shortened: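 ELISA read-out of IP-10 after 24 h chemical dosing of human skin primary co-culture (keratinocytes, foreskin fibroblasts). Gain or loss of signal relative to DMSO, bidirectional curve fit.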

[8] = BSK_KF3CT_SRB: Viability Assessment in the BioMAP Diversity Plus: KF3CT Assay (AID 2283069); conditions: primary human keratinocytes with fibroblasts
Procedure, shortened: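 SRB read-out at 560 nm (0.1% stain, TCA-fixed cells) gauges overt cytotoxicity in a human skin keratinocyte–fibroblast co-culture 24 h post-dosing. Signal change was fitted bidirectionally relative to DMSO control.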

[9] = read-out: Interleukin-1 alpha (IL1a), IL1A (gene 3552); assay: BSK_KF3CT_IL1a: BioMAP Diversity Plus: KF3CT Assay for Interleukin-1 alpha (IL1a) Biomarker Activity (AID 2283070); conditions: primary human keratinocytes with fibroblasts; actives raise or lower the signal
Procedure, shortened: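 Primary skin co-culture (keratinocytes, foreskin fibroblasts), 24 h exposure; ELISA for IL-1a; bidirectional curve fit vs DMSO.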

[10] = read-out: TIMP metallopeptidase inhibitor 2 (TIMP2), TIMP2 (gene 7077); assay: BSK_KF3CT_TIMP2: BioMAP Diversity Plus: KF3CT Assay for TIMP metallopeptidase inhibitor 2 (TIMP2) Biomarker Activity (AID 2283071); conditions: primary human keratinocytes with fibroblasts; actives raise or lower the signal
Procedure, shortened: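 TIMP-2 measured by ELISA at 24 h in human keratinocyte/fibroblast primary co-cultures exposed to chemicals. Both increases and decreases were fitted against DMSO. Parallel cultures were stained with SRB for total protein as an overt-cytotoxicity check.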

[11] = read-out: Transforming growth factor beta 1 (TGFb1), TGFB1 (gene 7040); assay: BSK_KF3CT_TGFb1: BioMAP Diversity Plus: KF3CT Assay for Transforming growth factor beta 1 (TGFb1) Biomarker Activity (AID 2283072); conditions: primary human keratinocytes with fibroblasts; actives raise or lower the signal
Procedure, shortened: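 ELISA quantifies TGF-b1 at 24 h post-dose in a primary human skin co-culture of keratinocytes and fibroblasts, with gain or loss judged against DMSO. Parallel SRB total-protein staining flags overt cytotoxicity.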

[12] = read-out: C-C motif chemokine 2 (Homo sapiens) (UniProt P13500); assay: BSK_KF3CT_MCP1: BioMAP Diversity Plus: KF3CT Assay for Monocyte Chemoattractant Protein 1 (MCP1/CCL2) Biomarker Activity (AID 2283073); conditions: primary human keratinocytes with fibroblasts; actives raise or lower the signal
Procedure, shortened: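 Human keratinocyte–foreskin fibroblast co-culture; MCP-1 measured by ELISA 24 h after dosing. Bidirectional fit vs DMSO; cytotoxicity tracked by SRB total protein in parallel cultures.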

[13] = read-out: Matrix Metallopeptidase 9 (MMP9), MMP9 (gene 4318); assay: BSK_KF3CT_MMP9: BioMAP Diversity Plus: KF3CT Assay for Matrix Metallopeptidase 9 (MMP9) Biomarker Activity (AID 2283074); conditions: primary human keratinocytes with fibroblasts; actives raise or lower the signal;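 for AC50: MMP9 protein level quantified by ELISA in the co-culture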
Procedure, shortened: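 ELISA read-out of MMP-9 at 24 h post-dosing in a co-culture of human skin keratinocytes and foreskin fibroblasts. Gain or loss of signal was fitted in both directions against DMSO.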

[14] = read-out: urokinase plasminogen activator (uPA), PLAU (gene 5328); assay: BSK_KF3CT_uPA: BioMAP Diversity Plus: KF3CT Assay for urokinase plasminogen activator (uPA) Biomarker Activity (AID 2283075); conditions: primary human keratinocytes with fibroblasts; actives raise or lower the signal
Procedure, shortened: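 Skin co-culture (keratinocytes + foreskin fibroblasts), human primary; 24 h post-dose; uPA by ELISA; gain/loss fit vs DMSO baseline.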

[15] = read-out: CD40, CD40 (gene 958); assay: BSK_LPS_CD40: BioMAP Diversity Plus: LPS Assay for CD40 Biomarker Activity (AID 2283076); conditions: primary human HUVEC with PBMC; actives raise or lower the signal
Procedure, shortened: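 HUVEC plus PBMC co-culture stimulated with LPS; CD40 quantified by ELISA 24 h after compound dosing. Fitting was bidirectional relative to DMSO. SRB staining of parallel cultures flagged overt cytotoxicity.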

[16] = read-out: E-selectin (Homo sapiens) (UniProt P16581); assay: BSK_LPS_Eselectin: BioMAP Diversity Plus: LPS Assay for Eselectin Biomarker Activity (AID 2283077); conditions: primary human HUVEC with PBMC; actives raise or lower the signal
Procedure, shortened: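 Human umbilical vein endothelial cells co-cultured with PBMC under LPS stimulation; cell-surface E-selectin measured by ELISA 24 h after dosing. Change in either direction versus DMSO, with SRB total-protein staining in parallel cultures for cytotoxicity.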

[17] = read-out: Interleukin-8 (IL8), CXCL8 (gene 3576); assay: BSK_LPS_IL8: BioMAP Diversity Plus: LPS Assay for Interleukin-8 (IL8) Biomarker Activity (AID 2283078); conditions: primary human HUVEC with PBMC; actives raise or lower the signal
Procedure, shortened: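 Human umbilical vein endothelial cells co-cultured with PBMC, LPS-stimulated, exposed to compound for 24 h. IL-8 quantified by ELISA; fitted in both directions against DMSO, with SRB total-protein staining of parallel cultures for cytotoxicity.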

[18] = BSK_LPS_SRB: Viability Assessment in the BioMAP Diversity Plus: LPS Assay (AID 2283079); conditions: primary human HUVEC with PBMC;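 note: total protein by sulforhodamine B absorbance as a cytotoxicity measure; measured one day after compound addition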
Procedure, shortened: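 Co-culture of human umbilical vein endothelial cells and PBMC, read 24 h after dosing. Total protein by 0.1% SRB staining after 10% TCA fixation, absorbance at 560 nm; bidirectional fit against DMSO.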

[19] = read-out: Interleukin-1 alpha (IL1a), IL1A (gene 3552); assay: BSK_LPS_IL1a: BioMAP Diversity Plus: LPS Assay for Interleukin-1 alpha (IL1a) Biomarker Activity (AID 2283080); conditions: primary human HUVEC with PBMC; actives raise or lower the signal
Procedure, shortened: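 Human umbilical vein endothelial cells co-cultured with PBMC and stimulated with LPS; IL-1a measured by ELISA 24 h after dosing. Bidirectional fitting against DMSO; cytotoxicity checked by SRB staining in parallel cultures.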

[20] = read-out: Monocyte Chemoattractant Protein-1 (MCP1), CCL2 (gene 6347); assay: BSK_LPS_MCP1: BioMAP Diversity Plus: LPS Assay for Monocyte Chemoattractant Protein-1 (MCP1) Biomarker Activity (AID 2283081); conditions: primary human HUVEC with PBMC; actives raise or lower the signal;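 for AC50: secreted MCP-1 protein quantified by ELISA in culture supernatant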
Procedure, shortened: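 Human umbilical vein endothelial cells co-cultured with PBMC, LPS-stimulated; secreted MCP-1 measured by ELISA 24 h after compound addition. Bidirectional curve fitting against DMSO baseline; SRB total-protein staining in parallel cultures for cytotoxicity.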

Measured: AC50

Chain of E-selectin (Homo sapiens) (P16581 whole entry, looked up): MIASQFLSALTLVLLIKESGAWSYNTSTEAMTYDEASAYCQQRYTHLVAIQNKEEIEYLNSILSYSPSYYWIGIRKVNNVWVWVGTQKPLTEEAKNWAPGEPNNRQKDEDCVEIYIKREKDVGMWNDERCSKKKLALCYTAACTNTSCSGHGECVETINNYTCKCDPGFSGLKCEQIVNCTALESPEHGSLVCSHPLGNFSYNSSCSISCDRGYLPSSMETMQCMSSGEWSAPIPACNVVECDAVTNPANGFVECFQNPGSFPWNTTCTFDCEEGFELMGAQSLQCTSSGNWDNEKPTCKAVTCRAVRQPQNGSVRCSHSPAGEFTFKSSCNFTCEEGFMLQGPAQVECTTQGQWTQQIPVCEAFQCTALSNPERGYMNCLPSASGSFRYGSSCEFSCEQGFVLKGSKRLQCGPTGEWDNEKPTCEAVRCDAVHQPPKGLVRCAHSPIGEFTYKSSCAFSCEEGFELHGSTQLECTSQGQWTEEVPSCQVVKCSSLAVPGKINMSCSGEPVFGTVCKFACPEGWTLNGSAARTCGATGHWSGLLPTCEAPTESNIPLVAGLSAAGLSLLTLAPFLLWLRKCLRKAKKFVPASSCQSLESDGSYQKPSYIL

Cc1ccccc1Cl
inactive: all assays above

CCCCCCC(=O)OCC
inactive: all assays above

CN1CCN(Cc2cc(-c3ccc4[nH]c(=O)oc4c3)co2)[C@@H](c2ccc(F)cc2)C1
active: [5] 11.8 µM | [13] 17.6 µM | [18] 25.9 µM | [20] 22.5 µM
not listed: [2]
inactive: all other assays above
